Bioassay records as filed in PubChem.
Most compounds without a hit are left out; they make up all but 2.2% or so of the library.
uPA generation – qHTS for Inhibitors of Cell Surface uPA Generation. 330,000 tested, 0.31% active. Potency, µM (top dose mostly 38.3 µM), without a hit: at the highest dose activity change, negative = inhibition, hits mostly inhibitors. cell surface uPA generation assay, qHTS; active = well fitted inhibition curve with a large enough effect; inconclusive = small, poorly fitted or top-dose-only effect; inactive = no such curve, though single readings can be large or run the other way; tested in mouse RAW 264.7 cells; also: potency is read from the fitted curve at half-maximal effect; % is scaled to controls: 0 for no effect and ±100 for the full control effect; nearly all actives have a fitted effect of over 55% in size
Mm-Cpn inhibitor – Inhibitors of TCP-1 ring complex (TRiC) of Methanococcus maripaludis (MmCpn): qHTS | Chaperonin Mm-Cpn (Methanococcus maripaludis) | Potency, µM (doses to about 76.9 µM), for inactives: at the highest dose activity, negative = inhibition, actives largely listed as inhibitors | purified Mm-Cpn ATPase, ADP Transcreener TR-FRET | 330,000 tested, 0.031% active; also: potency is read from the fitted curve at half-maximal effect; % is scaled to controls: 0 for no effect and ±100 for the full control effect; nearly all actives have a fitted effect of over 80% in size
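Quantitative HTS used 25 nM Mm-CPN and 10 uM ATP in magnesium/KCl Tris buffer, pH 7.4, with 1 mM DTT. Hydrolysis ran 30 min at 37°C; ADP was read by HTRF.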
CCT modulator – High-Throughput Screening for Modulators of Cytosolic Chaperonin Activity; purified chaperonin ATPase assay, HTRF ADP detection, 30 min; activity change, % (test concentration not listed), hits read low; 360,000 tested, 0.3% active; in the data active = activity change below about -30%; also: % is scaled to controls: 0 for no effect and ±100 for the full control effect
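Enzyme 40 or 20 nM (batch-dependent) in Tris pH 7.4/KCl/MgCl2/DTT; cpd 76 uM single point; ATP 10 uM; 30 min 37 °C; Transcreener ADP HTRF detection, 30 min RT; ratio 665/615.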
GLP-1R agonist – qHTS of GLP-1 Receptor Agonists; Glucagon-like peptide 1 receptor (Homo sapiens), P43220; HEK293 GLP-1R CRE-luciferase, luminescence, 4-6 h; cells express a hypersensitive GLP-1R form; Potency, µM (titrated, usually from 45.6 µM), without a hit: at the top dose activation, hits mostly activators; 380,000 tested, 0.007% active; AID 624172, 2012; also: potency is read from the fitted curve at half-maximal effect; % of control where 0% means no effect
Target sequence (P43220 whole entry, looked up): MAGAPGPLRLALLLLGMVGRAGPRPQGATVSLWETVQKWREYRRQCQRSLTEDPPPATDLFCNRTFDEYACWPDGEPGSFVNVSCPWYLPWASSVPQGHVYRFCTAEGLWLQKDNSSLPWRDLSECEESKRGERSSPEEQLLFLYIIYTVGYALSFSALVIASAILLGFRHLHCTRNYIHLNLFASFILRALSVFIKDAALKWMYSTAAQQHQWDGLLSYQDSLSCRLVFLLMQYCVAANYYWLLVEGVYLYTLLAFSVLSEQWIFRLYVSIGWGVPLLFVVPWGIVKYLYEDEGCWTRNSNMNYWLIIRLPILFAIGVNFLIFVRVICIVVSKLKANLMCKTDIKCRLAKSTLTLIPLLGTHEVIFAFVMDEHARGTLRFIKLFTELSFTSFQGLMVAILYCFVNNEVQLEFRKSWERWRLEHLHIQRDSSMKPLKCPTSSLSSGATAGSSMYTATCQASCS
GLP1R inv ag – qHTS of GLP-1 Receptor Inverse Agonists (Inhibition Mode); Glucagon-like peptide 1 receptor (Homo sapiens), P43220; HEK293 GLP-1R CRE-luciferase, luminescence, 24 h; GLP-1R form is constitutively active; Potency, µM (titrated, usually from 38.3 µM), without a hit: at the highest dose activity change, negative = inhibition, usual class: inhibitors; 410,000 tested, 1.6% active; also: potency is read from the fitted curve at half-maximal effect; % is scaled to controls: 0 for no effect and ±100 for the full control effect; nearly all actives have a fitted effect of over 55% in size
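GLP-1R inverse agonism mode: basal reporter luminescence in engineered HEK293 cells measured after one day of compound exposure at 37 deg C, with a 12 min room-temperature detection step.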
GLP1R cytotox – qHTS of GLP-1 Receptor Inverse Agonists: Cytotox Screen | HEK293 cAMP-luciferase reporter cells, luminescence, 24 h | Potency, µM (titrated, usually from 38.3 µM), for inactives: top-dose activity change, negative = inhibition, hits mostly inhibitors | 410,000 tested, 0.13% active | AID 624418, 2012;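 also: loss of luciferase light is scored as toxicity; potency is read from the fitted curve at half-maximal effect; % is scaled to controls: 0 for no effect and ±100 for the full control effect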
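Compound-treated cells are incubated 24 hr at 37 deg C under 5% CO2 after a 12 hour attachment period, then luciferase detection reagent is added and luminescence is measured following 12 min at room temperature; lowered signal indicates toxicity.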
The depositor's hits bear a star; ? = inconclusive; · = no result given; [ ] = remark or other dose. Unless noted, calls follow the shape of the dose curve; as a rule, active = well fitted curve in the direction sought with a large enough effect; inconclusive = small, poorly fitted or top-dose-only effect, or another doubt; inactive = no such curve, though single readings can be large; an effect the other way counts as inactive or inconclusive.

SMILES | uPA generation | Mm-Cpn inhibitor | CCT modulator | GLP-1R agonist | GLP1R inv ag | GLP1R cytotox
O=C(Nc1ccccc1)c1ccc(CN2CCC(Cc3ccccc3)CC2)cc1 | 5% | · | 1 | -8% | -3% | -4%
CCCS(=O)(=O)c1ncc(Cl)c(C(=O)N(Cc2ccccc2)Cc2ccco2)n1 | · | · | · | · | 13µM* | 10µM*
CN(Cc1ccc(C(F)(F)F)cc1)C(=O)C1CCC(=O)N(C2CC2)C1 (stereo not drawn) | -12% | -6% | -2 | -5% | 8% | -5%
COc1ccccc1NC(=S)NC1CCCCCCCCCCC1 | ? | -1% | 0 | -5% | ? | 0.5µM*
CC(O)(c1ccccc1)C(C(c1ccccc1)N1CCOCC1)N1CCOCC1 (stereo not drawn) | 3% | · | -25 | -9% | 8% | -1%
CCc1ccccc1NNC(=O)c1snnc1C | 9% | 2% | -1 | 11% | 10µM* | ?
CCc1ccccc1NC(=O)C1CCCN(c2ncnc3onc(C)c23)C1 (stereo not drawn) | · | · | · | · | 10% | 8%
CC(C)(C)c1cc(C(=O)N2CCc3ccccc3C2)ccn1 | 7.9µM* | 1% | -2 | 4% | -18% | 5%
CC(NC(=O)OC(C)(C)C)C(=O)NC(CCC(=O)OCc1ccccc1)C(N)=O (stereo not drawn) | 3% | 1% | -60* | 6% | 23%[7.66 µM] | 6%[7.66 µM]
CC1CCCC(NC(=O)COC(=O)c2ccc([N+](=O)[O-])o2)C1C (stereo not drawn) | 1% | 1% | -64* | 8% | 2% | -2%
OCC1OC(n2ccc3c2ncn2ncnc32)C(O)C1O (stereo not drawn) | · | · | 0 | -7% | 7.9µM* | -24%
Cc1c(Cl)cccc1NC(=O)CSc1nc(=O)[nH]c2c1CCCC2 | · | · | · | · | 5% | 0%
O=S(=O)(/C(=C/c1ccc(C(F)(F)F)cc1)c1nc2ccccc2[nH]1)c1ccccc1 | -8% | 0% | 1 | -7% | 1.8µM* | 7.9µM*
O=C(Nc1nc2ccccc2[nH]1)c1cccc(F)c1 | -11% | 1% | -2 | 1% | ? | ?
CCOc1ccccc1CNC(=O)c1ccc(N2Cc3ccccc3Oc3ncccc32)s1 | · | · | · | · | 4% | -4%
NC(=O)C1CCN(c2nc(-c3ccccc3)cs2)CC1 | · | -3% | · | · | · | ·
Fc1ccccc1C1c2cccn2CCN1C(=S)Nc1ccc(Br)cc1 (stereo not drawn) | 0% | ? | 3 | -5% | 4.5µM* | ?
CN(CCC#N)c1ccc(/C=C(\C#N)c2ccccn2)cc1 | 2.5µM* | 0% | 0 | 1% | ? | -8%
O=c1c2oc3ccccc3c2n(Cc2cccc(F)c2)c(=O)n1Cc1ccco1 | · | · | · | · | -2% | 6%
CN(Cc1ccc(F)cc1)C(=O)C(c1ccccc1)c1ccccc1 | 3% | 3% | -2 | 7% | ? | -15%
CCN(CC)C(=O)C1CCCN(c2ccc([N+](=O)[O-])cc2/C=N/NC(=O)c2cccc(Br)c2)C1 (stereo not drawn) | 4% | -3% | -1 | -13% | 2µM* | -19%
CCO[C@@H]1OC(C(=O)Nc2ccccc2)=C[C@H](c2ccc(C(F)(F)F)cc2)[C@H]1CCCO | 0% | · | -1 | -1% | 4.5µM* | -13%
CCN(CC)C1CCN(C(=O)c2ccc3nc(Cc4ccc(OC)cc4)oc3c2)C1 (stereo not drawn) | -14% | 0% | -68* | 0% | 23% | 3%
Cn1c(C(=O)NCc2ccc(F)cc2)cc2cc(S(=O)(=O)N3CCCCC3)ccc21 | · | · | · | · | 2% | -8%
COc1ccc(-c2nc3ccccc3n2Cc2ccc(C(C)C)cc2)cc1 | · | · | · | 1% | 10µM* | 2%
SMILES | uPA generation | Mm-Cpn inhibitor | CCT modulator | GLP-1R agonist | GLP1R inv ag | GLP1R cytotox
CNC(=O)c1c(NC(=O)c2cc(=O)c3ccccc3o2)sc2c1CCC2 | · | · | · | -8% | 2% | 1%
OCCN(CCO)c1ccc(C(c2ccccc2Cl)c2ccc(N(CCO)CCO)cc2Cl)c(Cl)c1 | -6% | 3% | -4 | -5% | 5µM* | ?
COc1ccc(CC2(CO)CCN(CC3=Cc4cc(Cl)ccc4OC3)CC2)cc1 | -11% | -1% | 1 | 16% | 2.8µM* | ?
Cc1cccc(NC(=O)c2sc(-n3nc(C)c(Cc4ccc5c(c4)OCO5)c3C)nc2C)c1C | · | · | · | · | -22% | -10%
O=C(CCCCCn1c(=S)[nH]c2ccc(N3CCOCC3)cc2c1=O)NCc1ccc(Cl)cc1 | 2% | -2% | -1 | 0% | -17%[7.66 µM] | 16%[7.66 µM]
O=C(CSc1nnnn1C1CCCCC1)Nc1cccc(NC(=O)c2ccco2)c1 | 6% | -1% | 1 | 0% | 7.1µM* | -11%
C=CCNC(=O)N1CCc2[nH]c3ccc(F)cc3c2C1 | -12% | -1% | 2 | 6% | -2% | 2%
COc1ccc([C@]23Cc4ccccc4C(O2)C2=C(O3)C(=O)c3ccccc3C2=O)cc1 | · | 0%[15.4 µM] | · | · | · | ·
CSc1nc(-c2ccccc2)nc(N2CCN(C)CC2)c1C(C)=O | -7% | 0% | 1 | 3% | 3.2µM* | -14%
Cc1cc(NC(=O)CSc2nc3cc(Cl)ccc3o2)no1 | -1% | 1% | 0 | 5% | 2.5µM* | ?
Cc1ccc(-c2cc(=O)c3cc(F)ccc3[nH]2)cc1 | ? | 0% | 0 | 1% | -16% | 0%
O=C(c1ccccc1)N1CCc2cc(CNS(=O)(=O)c3ccc(Cl)s3)ccc21 | · | · | · | · | -17% | -1%
Cc1ccc2nc(-c3cccnc3SCC(=O)N3c4ccccc4CC3C)[nH]c2c1 (stereo not drawn) | -12% | 50µM* | 1 | 20% | 0% | -18%
Cc1cc(Cl)ccc1NC(=O)c1ccc2c(c1)OCO2 | -4% | 1% | -2 | 2% | -21% | 0%
COc1ccc2c(c1)CCc1c(C(=O)Nc3c(C)nn(Cc4c(Cl)cccc4Cl)c3C)noc1-2 | · | · | · | · | -27% | 0%
Clc1ccc2c(c1)C(C1=NCCN1)c1ccccc1CS2 (stereo not drawn) | -10% | 0% | -1 | -4% | 3.2µM* | ?
COc1ccc2cc(Br)ccc2c1CC(=O)NC(C)(C)C | 1% | -16% | -2 | 2% | 13µM* | 3%
O=C1/C(=C\c2ccc(Cl)c(Cl)c2)CN(C(=O)CCN2CCOCC2)C/C1=C/c1ccc(Cl)c(Cl)c1 | -12% | · | -1 | -14% | ? | 2.8µM*
Cc1cc2c(cc1S(=O)(=O)CCC(=O)N1CCCCC1C)OCC(=O)N2 (stereo not drawn) | · | · | · | -2% | 16% | -5%
CCC(C)n1c(SCc2ccccc2)nc2ccsc2c1=O (stereo not drawn) | -2% | 0% | 1 | 1% | 7.9µM* | 11%
